# Shown is part of a subset that was picked to be rich in hits.
# mcGAS MS inh = blocks mouse cGAS cGAMP production; Q8C6L5; 130,000 compounds, 0.18% hits; AID 1259397; recombinant mouse cGAS, cGAMP by RapidFire MS; inhibition, % at 12.5 µM;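 active = inhibition of cGAS enzyme activity at or above 60%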;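 also: enzyme stimulated by 45 bp dsDNA with ATP and GTP substrates; cGAMP share of summed cGAMP plus half ATP and half GTP signals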
# Target sequence (Q8C6L5 whole entry, looked up): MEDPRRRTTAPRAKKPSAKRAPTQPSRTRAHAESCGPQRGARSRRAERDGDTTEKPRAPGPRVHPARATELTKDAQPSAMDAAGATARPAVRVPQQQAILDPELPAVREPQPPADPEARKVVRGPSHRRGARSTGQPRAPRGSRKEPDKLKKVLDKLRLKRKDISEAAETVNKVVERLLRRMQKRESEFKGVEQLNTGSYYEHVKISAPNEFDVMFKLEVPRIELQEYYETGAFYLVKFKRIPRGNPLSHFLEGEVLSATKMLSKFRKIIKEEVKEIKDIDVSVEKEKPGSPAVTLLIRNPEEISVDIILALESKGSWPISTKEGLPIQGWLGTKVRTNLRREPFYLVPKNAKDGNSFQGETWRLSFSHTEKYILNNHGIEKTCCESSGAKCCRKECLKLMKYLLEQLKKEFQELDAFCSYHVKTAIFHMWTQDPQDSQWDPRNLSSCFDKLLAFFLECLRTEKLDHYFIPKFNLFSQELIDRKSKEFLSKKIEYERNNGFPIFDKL
# The depositor's hits bear a star; ! = a repeat was not active.
SMILES,mcGAS MS inh
CCc1c(C)[nH]n(-c2nc3ccccc3[nH]2)c1=O,-2
CCN(CC)CCCC(C)NCc1ccccc1OC (configuration not stated),-1
Cc1nn(C)c(C)c1CN(C(=O)CCc1nc(-c2ccco2)no1)C(C)C,-6
Cc1nc2ncc3c(=O)n(Cc4ccccc4)ccc3n2n1,-3
COc1cc(S(=O)(=O)N2CCCC2)ccc1Br,-7
Cc1ccc(NC(=O)Cn2c3ccccc3c(=O)c3ccccc32)c(Br)c1,-8
C/C(=N/OC(=O)c1ccccc1C)c1ccc(Cl)cc1Cl,-2
O=C(Nc1n[nH]c(=S)s1)c1cccs1,76*
O=C(c1ccc([N+](=O)[O-])cc1)N1CCN(C(C(=O)N2CCc3ccccc3C2)C2CCCC2)CC1 (configuration not stated),-7
Clc1ccc2c(Oc3ccc(Br)cc3)ccnc2c1,-20
COc1ccc(NS(=O)(=O)c2cc(C)ccc2C)cc1OC,-9
O=C(O)CC12CSc3[nH]c(=O)sc3C1c1ccccc1OC2=O (configuration not stated),13
Cc1noc(C)c1CNC(=O)[C@H](N)CC(C)C,-2
CCN(CC)CCNc1ccc(CO)c2sc3ccccc3c(=O)c12,66*!
O=C1CSC(=NNC(=S)NCc2ccco2)N1,83*
CN1CCN(C)C(CNC(=O)C2CC2c2ccc(Cl)c(Cl)c2)C1 (configuration not stated),-4
NC(=S)CC(=O)N1CCOCC1,-9
N#Cc1cccc(N/N=C2\CCn3cccc32)c1,-7
CCOC(=O)c1nn(-c2ccccc2)c(=O)cc1OCC(=O)Nc1ccccc1C,-5
C[n+]1c2cc(N)ccc2cc2ccc(N)cc21,99*!
CCC1=NOC(CNCc2cnc(-c3ccccc3C)s2)C1 (configuration not stated),0
COC(=O)C1=C(C)NC(C)=C(C(=O)OCCN)C1c1ccccc1C(F)(F)F (configuration not stated),-7
CCN1C(=O)NC(c2ccccc2[N+](=O)[O-])C(C(=O)OCCOC)=C1C (configuration not stated),-8
CC(=O)c1cc(-c2ccccc2)n(CC(=O)O)c1C,-18
COc1cccc(-c2ccc3c(c2)N(Cc2ccc(F)cc2)C(=O)C(C)S3)c1 (configuration not stated),-10
SMILES,mcGAS MS inh
O=C1C=C(O)c2ccccc2C1=O,12
CCOC(=O)NNC(=O)c1cc(C)oc1C,-12
O=c1c(-c2ccc(O)cc2)coc2cc(O)ccc12,-4
Cc1nn2cc(CNC(=O)CN3CCOc4ccccc4C3)nc2s1,-16
Cc1noc(C)c1C(=O)OCc1nc(-c2cccs2)no1,-15
CCOCCOC(=O)C1=C(C)N(CC)C(=O)NC1c1ccc([N+](=O)[O-])cc1 (configuration not stated),98*
O=C(O)c1cc(S(=O)(=O)Nc2ccc(N3CCCCC3)cc2)c(Cl)cc1Cl,22
NC(=S)N/N=C(\c1nnc(N)s1)c1ccccc1N,2
COC(=O)C1C(c2ccccc2)C(C(=O)OC)S(=O)(=O)CS1(=O)=O (configuration not stated),-27
Cc1ccc(-n2c(SCC(=O)N3CCCC3=O)nc3ccccc3c2=O)cc1C,2
NS(=O)(=O)c1cc2c(cc1Cl)NCNS2(=O)=O,-1
CC1=C(c2ccccc2)[N+](=O)C(C)(c2ccc(Br)cc2)N1[O-] (configuration not stated),73*
O=S(=O)(c1ccccc1O)C(F)(F)F,-13
CCOC(=O)c1nn(-c2ccc(F)cc2)c(=O)cc1OCC(=O)NCc1ccccc1OC,-3
CSC1(CNC(=O)c2ccc(Oc3ccccc3)nc2)CCOCC1,-13
CC(=O)OC[C@H]1O[C@@H](Oc2cc(OC(C)=O)c3c(=O)cc(-c4ccc(OC(C)=O)cc4)oc3c2)[C@H](OC(C)=O)[C@@H](OC(C)=O)[C@@H]1OC(C)=O,-4
Cc1cc(NC(=O)COC(=O)c2oc3c(C)ccc(C)c3c2C)n(C)n1,-4
COc1cc(C=C2SC(=S)NC2=O)cc(OC)c1,-5
CCNC(=O)NC(=O)C(C)OC(=O)c1c(F)cccc1Cl (configuration not stated),6
CCn1nc(C)c(C(=O)NCc2csc(-c3cnccn3)n2)c1C,-13
O=C1OC(c2ccccc2)OC(=O)C1=C/C=C/c1ccccc1 (configuration not stated),88*
OC[C@@H]1CCCN1Cc1csc(-c2ccc(Br)cc2)n1,4
CCCc1noc(C(C)N2CCCN(C(=O)c3ccccc3Cl)CC2)n1 (configuration not stated),76*
Cc1cccn2c(=O)nc(SCc3ccccc3F)nc12,-4
CCCc1nc2nc(C)c([N+](=O)[O-])c(=O)n2[nH]1,-6
SMILES,mcGAS MS inh
CCCc1nnc2sc(-c3cc(C(C)C)[nH]n3)nn12,-29
COC(=O)C1=C(C)NC(C)=C(C(=O)OCC(C)C)C1c1ccccc1[N+](=O)[O-] (configuration not stated),65*!
COc1ccc(C=C(C#N)S(=O)(=O)c2cc(Br)ccc2Br)c(OC)c1,-2
O=c1/c(=C/c2ccc(N3CCOCC3)cc2)sc2nc3cc(Br)cnc3n12,81*
CCCn1cc(NC(=O)c2cc(-c3ccccc3)on2)cn1,72*
Cc1nc(=S)c2c(=O)n(C)c(=O)n(CC(C)C)c2[nH]1,7
Cn1c(-c2ccccc2)nnc1C(C#N)C(=O)C1CC=CCC1 (configuration not stated),11
CS(=O)(=O)N1CCC(C(=O)OCc2cc(-c3ccccc3F)on2)CC1,-3
CC(=C(C#N)C#N)c1ccc2c(c1)OCO2,-2
CCCC1(CNC(=O)c2c(C)oc3ncn(C)c(=O)c23)CCC1,-9
O=C(Nc1ccnn1C1CCN(C(=O)c2ccc3c(c2)OCO3)CC1)C1CC1,-3
NC(=O)CC(N)=S,92*
Cc1cn(C2OC(CC(=O)Oc3ccccc3)C3OC(C)(C)OC32)c(=O)[nH]c1=O (configuration not stated),-16
CCc1sc(-c2nnc(CSc3nnc(C4CC4)n3C)o2)cc1C,-4
CCCN1CCCC1C(=O)N1CCCN(Cc2nccn2C)CC1 (configuration not stated),94*
COc1cccc(-c2nc(C=Nc3ccccc3Cl)c(O)o2)c1,-4
CC(=O)N1CCC(N2CCN(c3ccncc3F)CC2)CC1,62*
CC(Nc1cccc(NC(=O)CO)c1)c1ncc(C(C)(C)C)o1 (configuration not stated),-5
COc1ccc2[nH]c(=O)c(CN3CCC(N4CCCC(O)C4)CC3)cc2c1 (configuration not stated),2
O=C1CNc2c(c(=O)oc3ccccc23)N1,96*
COc1ccc(OC)c(N2CCCn3c2nc2c3c(=O)[nH]c(=O)n2C)c1,-4
COc1cc(OC)c(OC)cc1C=C(C#N)C(N)=S,10
NCc1cc(-c2ccc(F)cc2F)on1,-1
CCCCNC(=S)NN=Cc1sccc1C,-5
Cc1ccc(CN2CC(C(=O)NCCN3C(=O)SC(=Cc4cccs4)C3=O)CC2=O)cc1 (configuration not stated),-5
COc1ccc(S(=O)C(C)c2ncc(C(C)(C)C)o2)cc1OC (configuration not stated),68*
CC(=O)Nc1nc2nc(C)c(C)c(=O)n2[nH]1,-12
COCCOC(=O)C1=C(C)N(C)C(=O)NC1c1ccccc1[N+](=O)[O-] (configuration not stated),-8
Cc1cc(C)cc(CN2C(=O)NC3(CCOc4ccccc43)C2=O)c1 (configuration not stated),-5
